# Sampled rows, rich in hits. Any-hit rate of the full collection: about 19%.
# RORgamma inh = qHTS for inhibitors of ROR gamma transcriptional activity; Nuclear receptor ROR-gamma (Mus musculus), P51450; Drosophila S2 Gal4-RORgamma UAS-luciferase reporter, 20 h; Potency, µM (titrated, usually from 53.6 µM), without a hit: top-dose activity change, negative = inhibition, most hits filed as inhibitors; 310,000 tested, 5.4% active; AID 2551, 2010; also: nearly all actives have a fitted effect of over 60% in size
# Target sequence (P51450 whole entry, looked up, the tested form may be a part): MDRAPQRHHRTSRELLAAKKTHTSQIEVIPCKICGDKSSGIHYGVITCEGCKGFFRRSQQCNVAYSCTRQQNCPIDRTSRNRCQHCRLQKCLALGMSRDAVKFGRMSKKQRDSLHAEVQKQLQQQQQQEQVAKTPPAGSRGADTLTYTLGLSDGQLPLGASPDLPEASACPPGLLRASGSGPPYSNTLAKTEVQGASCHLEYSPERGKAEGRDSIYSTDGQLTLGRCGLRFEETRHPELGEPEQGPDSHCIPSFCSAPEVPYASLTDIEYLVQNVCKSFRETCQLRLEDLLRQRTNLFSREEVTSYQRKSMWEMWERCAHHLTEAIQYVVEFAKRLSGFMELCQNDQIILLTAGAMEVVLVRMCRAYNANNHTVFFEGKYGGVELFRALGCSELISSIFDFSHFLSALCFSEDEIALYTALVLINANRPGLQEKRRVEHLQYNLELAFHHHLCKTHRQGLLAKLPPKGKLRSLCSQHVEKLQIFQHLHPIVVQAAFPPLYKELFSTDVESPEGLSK
#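 Stable Schneider cell line, Gal4 DNA-binding domain fused to ROR gamma, UAS-luciferase. Cmpd 1 hr RT → CuSO4 700 uM final → 20 hr RT → luciferase reagent 10 min → luminescence.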
# TDP1 inh = qHTS Assay for Inhibitors of Tyrosyl-DNA Phosphodiesterase (TDP1). Tyrosyl-DNA phosphodiesterase 1 (Homo sapiens), Q9NUW8. AID 485290, 2010. 350,000 tested, 0.28% active. Potency, µM (series often up to 130 µM), for the others: at the highest dose activity change, negative = inhibition, actives largely listed as inhibitors. recombinant TDP1, AlphaScreen DNA substrate cleavage; also: nearly all actives have a fitted effect of over 40% in size
#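 E. coli-derived human Tdp1, 1 nM final. Cpd preinc 15 min RT; substrate 15 nM final, 5 min RT; AS bead mix 10 ug/ml final, 10 min RT. Signal loss = tyrosine-FITC cleavage. No-enzyme wells = max signal.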
# DT40 TDP1 CPT = qHTS for Inhibitors of human tyrosyl-DNA phosphodiesterase 1 (TDP1): qHTS in cells in presence of CPT; 420,000 tested, 12% active; chicken DT40 Tdp1-/-;hTDP1 cells + 20 nM CPT, ATP luminescence, 48 h; Potency, µM (titrated, usually from 46.2 µM), inactives show top-dose activity change, negative = growth inhibition, usual class: inhibitors; also: nearly all actives have a fitted effect of over 55% in size
#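 Chicken DT40 Tdp1-/- cells stably complemented with human TDP1 were seeded at 400 cells/well in medium containing 20 nM camptothecin, exposed to pin-transferred compounds, and grown at 37 °C for at least 48 hr. Viability was read as ATP luminescence.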
# DT40 TDP1 no CPT = qHTS for Inhibitors of human tyrosyl-DNA phosphodiesterase 1 (TDP1): qHTS in cells in absence of CPT. DT40 Tdp1-/- hTDP1 cells, no CPT, ATP luminescence, 48 h. Potency, µM (top dose mostly 46.2 µM), for inactives: at the highest dose activity change, negative = growth inhibition, most hits filed as inhibitors. 420,000 tested, 15% active; also: nearly all actives have a fitted effect of over 55% in size
#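 Cells were dispensed at 400 per well, compounds added by pin tool, plates incubated ≥48 hr at 37 °C, then CellTiter-Glo added for 30 min at room temperature before luminescence reading. Line: DT40 Tdp1-/- complemented with hTDP1; camptothecin omitted.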
# VP16 counter = VP16 counterscreen qHTS for inhibitors of ROR gamma transcriptional activity. 310,000 tested, 3.5% active. Potency, µM (series often up to 53.6 µM), for the others: at the top dose activity, negative = inhibition, most hits filed as inhibitors. Drosophila S2 Gal4-VP16 UAS-luciferase, luminescence, 20 h. AID 2546, 2010;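 also: Gal4-VP16 expression switched on by copper sulfate through the metallothionein promoter; nearly all actives have a fitted effect of over 50% in size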
# The depositor's hits bear a star; ? = inconclusive; . = no result shown; [ ] = another dose, or the depositor's remark. Calls follow the shape of the dose curve; as a rule, active = well fitted curve in the direction sought with a large enough effect; inconclusive = small, poorly fitted or top-dose-only effect, or another doubt; inactive = no such curve, though single readings can be large; an effect the other way counts as inactive or inconclusive. % is scaled to controls: 0 for no effect and ±100 for the full control effect; potency is read from the fitted curve at half-maximal effect.
SMILES,RORgamma inh,TDP1 inh,DT40 TDP1 CPT,DT40 TDP1 no CPT,VP16 counter
COc1ccc(OC)c(CNC(=O)CCC(=O)N2Cc3ccccc3Oc3ncccc32)c1,16.5%,-0.4%,-12.8%,0.0%,-7.8%
CCOC(=O)C1(CCOc2ccccc2)CCN(Cc2ccc3nonc3c2)CC1,24.3%,-4.9%,?,20.6µM*,-12.8%
CC(=O)Nc1cccc(C(=O)OC(C)C(=O)NC(=O)NC2CCCCC2)c1 (stereo not given),.,.,-23.1%,?,.
Cc1ccc(S(=O)(=O)N2CCCCC2)cc1C(=O)NCc1ccc(S(N)(=O)=O)cc1,.,0.7%,-11.7%,-3.1%,.
Cc1nc2cnc(N3CCOCC3)nc2n(Cc2cccs2)c1=O,3.6%,.,-11.9%,-11.8%,7.0%
COc1ccc(OCCSc2nnc(CCNC(=O)c3ccc(Cl)c(Cl)c3)n2C)cc1,?,6.2%,25.1µM*,?,-12.2%
CN(C)c1cccc(C(=O)NNC(=O)CN2C(=O)C3CC=CCC3C2=O)c1 (stereo not given),.,1.6%,11.5%,-7.8%,.
NC(=O)C(c1ccc(Br)cc1)c1ccc(C(=O)c2ccccc2)cc1 (stereo not given),?,.,?,14.6µM*,-0.7%
N/C(Cc1ccc([N+](=O)[O-])cc1)=N\OC(=O)c1ccc([N+](=O)[O-])cc1,-16.0%,9.4%,?,?,9.3%
CC1(c2ccccc2)CC(C)(C)n2c(O)c(C3=NC(=S)NC3=O)c3cccc1c32 (stereo not given),-31.0%,.,?,23.1µM*,0.8%
C=CCCCCCC,-2.7%,4.8%,.,.,-4.0%
O=C(CCS(=O)(=O)c1cc2c(cc1Cl)NC(=O)CO2)NCCc1ccc(Cl)cc1,.,0.0%,.,.,.
c1ccc(Nc2nc(N3CCCCC3)nc(N3CCCCC3)n2)cc1,-18.6%,1.4%,?,?,5.9%
CCCCOc1ccc(-c2nnn(CC(=O)NCc3ccco3)n2)cc1,24.6%,-1.0%,4.61µM*,4.61µM*,?
O=C(NNC(=S)Nc1ccc(Cl)cc1)c1ccccc1,?,3.5%,-52.0%,?,-10.6%
CCCNC(=S)N(Cc1ccccc1)Cc1nc2ccccc2c(=O)[nH]1,12.6µM*,-2.7%,-24.9%,?,?
COCCCN1C(=O)C(=O)/C(=C(/O)c2ccc(OCC(C)C)cc2)C1c1cccnc1 (stereo not given),8.4%,2.0%,-9.6%,-9.1%,-1.5%
Cc1ccc(NC(=O)CN2CCN(S(=O)(=O)c3ccc(C(C)C)cc3)CC2)cc1F,.,2.8%,20.6µM*,?,.
COc1cc(/C=N/NC(=S)NC2CC3CCC2C3)ccc1O (stereo not given),2µM*,8.6%,?,?,5.01µM*
Nc1ccc(C#Cc2ccccc2)cc1,17.8%,-4.8%,3.7%,1.5%,8.5%
CC(C)C[C@@H](CO)N(Cc1ccccc1)S(=O)(=O)N(Cc1ccccc1)[C@H](CO)CC(C)C,.,-2.2%,13µM*,13µM*,.
FC(F)(F)c1cccc(NC(=S)Nc2ccc(Cl)c(Cl)c2)c1,?,6.3%,?,13µM*,?
CCOc1ccc(CCNC(=O)c2cc3n(n2)CCCN(Cc2ccc(C)cc2)C3=O)cc1OCC,.,8.8%,9.2µM*,14.6µM*,.
CCN(Cc1ccncc1)Cc1nc(Cc2ccccc2Cl)no1,-1.8%,5.4%,?,13µM*,-12.8%
COc1ccc(-n2c(C)cc(C(=O)Cn3nnc4ccccc4c3=O)c2C)cc1,16.0%,8.4%,20.6µM*,20.6µM*,?
CN(C)c1c(-c2ccccc2)cc(-c2ccccc2)[nH]c1=O,7.0%,.,.,.,19.9%
CNC(=O)C1CCN(c2nc3ccccc3nc2C(F)(F)F)CC1,.,2.6%,?,?,.
CC(=O)OCC1(C)CN(c2ccccc2)NC1=O (stereo not given),12.6µM*,0.0%,20.6µM*,?,?

# Bioassay records as filed in PubChem.
